Each structure is given as a SMILES string. Where “and” joins values, the source holds several entries; their conditions need not be identical. Equal values may be shown once. Results filed as inconclusive are left out. Where a structure was tested more than once in an assay, its records may differ in their call. Calls of active or inactive are those of the source. Unless noted, calls come from the whole dose curve; as a rule, active = well fitted curve in the direction sought with a large enough effect in the repeat runs; inconclusive = weak or mixed curves; inactive = no such curve, though single readings can be large; an effect the other way counts as inactive or inconclusive.

A short description of assay [1]: qHTS assay for small molecules that induce genotoxicity in human embryonic kidney cells expressing luciferase-tagged ATAD5 (AID 651632). Note: nearly all actives have a fitted effect of over 15% in size. Note: potency is the fitted concentration of half-maximal effect. The gist of the method:
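A rise in luciferase signal from ATAD5-tagged HEK293T cells marks genetic stress. Cells were exposed to compounds for 16 hr at 37C, 5% CO2, then luciferase was quantified after a 30 min room-temperature incubation with Amplite.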
In general terms: In qHTS, concentration-response curves come from the screen itself.

Assay [2] is described as follows: qHTS assay for small molecule disruptors of the mitochondrial membrane potential - cell viability (AID 720634; calls by dose curve;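 note: human HepG2 liver cancer cells; series mostly up to about 83 µM; nearly all actives have a fitted effect of over 20% in size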). In a few lines: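 Cytotoxicity was quantified from ATP content by CellTiter-Glo luminescence in the same wells as the MMP dye read-out. HepG2 (2,000 cells/well) were plated overnight and exposed to compounds for 1 hr at 37 C.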
The nature of assay [3]: qHTS assay to test for compound auto fluorescence at 590 nm (red) in HepG2 cells (AID 720674). In a few lines: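 Rose Bengal sodium served as the red fluorophore standard. HepG2 monolayers (overnight attachment, MEM with 10% FBS) were exposed to test compounds for 1 hr at 37 C and read at Ex 540/Em 590 nm.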
Assay [4] can be described thus: qHTS assay to test for compound auto fluorescence at 535 nm (green) in HepG2 cells (AID 720675).
The nature of assay [5]: qHTS assay to test for compound auto fluorescence at 460 nm (blue) in HEK293 cells (AID 720678). In a few lines:
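HEK293, 2,000 cells/well, 10% dialyzed FBS; attach 4-5 hr 37C; pin compound or DMSO; o/n 37C/5% CO2; fluorescence 405/460 nm; triamterene-equivalent units.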

A short description of assay [6]: qHTS assay to test for compound auto fluorescence at 590 nm (red) in HEK293 cells (AID 720679). The gist of the method:
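Intensity at 540nm excitation and 590nm emission is reported as Rose Bengal sodium-equivalent autofluorescence. Measurements followed overnight exposure (37C, 5% CO2) of HEK293 cells, 2,000 per well, to 23 nL compound.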

Assay [7] can be described thus: qHTS assay for small molecule agonists of the p53 signaling pathway - cell viability (AID 651633; calls by dose curve; note: nearly all actives have a fitted effect of over 30% in size; note: potency is the fitted concentration of half-maximal effect). In a few lines:
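p53RE-bla cells, seeded at 4,000 per well and rested 5 h at 37 C/5% CO2, received compounds in DMSO for 16 h at 37 C. CellTiter-Glo was then added, and luminescence was read after 30 min at room temperature to gauge cytotoxicity.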

The nature of assay [8]: qHTS assay for small molecule disruptors of the mitochondrial membrane potential (AID 720635). Note: potency is the fitted concentration of half-maximal effect. In a few lines: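 HepG2 cells (2,000/well) attached overnight at 37C, then took compound for 1 hr at 37C, 5% CO2. Mito-MPS dye was added for 30 min; fluorescence was read at 490/535 nm (monomers) and 540/590 nm (aggregates).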
The nature of assay [9]: qHTS assay for small molecules that induce genotoxicity in human embryonic kidney cells expressing luciferase-tagged ATAD5 - cell viability (AID 651634; calls by dose curve; note: nearly all actives have a fitted effect of over 25% in size). The gist of the method:
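Cytotoxicity counter-readout: after 15.5 hr compound treatment at 37C, live-cell protease activity in ATAD5-luciferase HEK293T cells measured by CellTiter-Fluor fluorescence, 30 min development at 37C.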

Turning to `C=C[C@H]1CN2CC[C@H]1C[C@@H]2[C@@H](O)c1ccnc2ccc(OC)cc12`, the Potency entry in [1], in [2], in [3], in assay [4] and in assay [6] was “inactive” throughout. Further, in assay [5], the molecule was called inactive.
For the molecule `Cc1ccc(C(C)(C)C)c(O)c1`, the Potency result in [1], in [7], in assay [2], in assay [3], in assay [4] and in [6] was “inactive” each time. Moreover, the Potency in assay [8] was 26.4 µM (active) and 17.2 µM (active). In assay [5], the molecule was called inactive.
Regarding `CC(C)(C)c1cccc(C(C)(C)C)c1O`, the Potency result in assay [1], in [7], in assay [2], in [3] and in assay [6] was “inactive” throughout. Also, the Potency in assay [8] is 16.8 µM (active) and 15.4 µM (active). Moreover, in assay [5], the outcome was inactive.
For the molecule `C[N+](C)(C)CCO`, the Potency result in [1], in [7], in [2], in assay [3], in assay [4] and in [6] was “inactive” in each case. Further, the outcome in [5] was inactive.
For `CC(=O)[C@@]1(O)CC[C@H]2[C@@H]3C[C@H](C)C4=CC(=O)C=C[C@]4(C)[C@@]3(F)[C@@H](O)C[C@@]21C`, the Potency entry in assay [1], in assay [7], in assay [2], in assay [3] and in assay [6] was “inactive” in each case. Further, in assay [5], the result was inactive.
On to `c1ccc2c(c1)ccc1ncccc12`, for which the Potency result in [1], in [9], in assay [2], in [3], in [4] and in assay [6] was “inactive” in each case. Moreover, the Potency in assay [8] is 27.3 µM (active). Further, the molecule was called inactive in assay [5].
Regarding `CCCCCCOCCOCCO`, the Potency entry in [7], in [2], in assay [3] and in [6] was “inactive” in each case. Besides, in assay [5], the result was inactive.
On to `CCO[Si](CCCNC(N)=O)(OCC)OCC`, for which the Potency result in [1], in assay [7], in assay [2], in [3], in assay [4] and in assay [6] was “inactive” in each case. Besides, in assay [5], the outcome was inactive.
As to `CC/C=C\C/C=C\C/C=C\CCCCCCCC(=O)O`, the Potency result in assay [7], in [9], in assay [2], in [3], in assay [4] and in assay [6] was “inactive” throughout. Moreover, the molecule was classed as inactive in [5].
For the molecule `C[C@]12C=CC(=O)C=C1CC[C@H]1[C@@H]3C[C@@H](O)[C@](O)(C(=O)CO)[C@@]3(C)C[C@H](O)[C@@]12F`, the Potency entry in assay [1], in assay [7], in [2], in assay [8], in assay [3] and in [6] was “inactive” in each case. For the same molecule, the call in assay [5] was inactive.
Turning to `C[C@]12CC[C@@H]3c4ccc(O)cc4CC[C@H]3[C@@H]1CC[C@H]2O`, the Potency entry in [1], in [7], in assay [3] and in assay [6] was “inactive” in each case. In addition, in assay [8], the Potency was 27.8 µM (active) and 27.3 µM (active). Also, the outcome in assay [5] was inactive.
In the case of `CC(C)[C@@H]1CC[C@@H](C)CC1=O`, the Potency entry in assay [7], in assay [9], in assay [2], in assay [3] and in [6] was “inactive” throughout. The molecule was classed as inactive in assay [5].
Take `CC(=O)O[C@]1(C(C)=O)CC[C@H]2[C@@H]3C=C(Cl)C4=CC(=O)CC[C@]4(C)[C@H]3CC[C@@]21C`: the Potency entry in assay [1], in assay [9], in assay [2], in [3] and in [6] was “inactive” in each case. The molecule was called inactive in assay [5].
For `Oc1ccc(C(c2ccc(O)cc2)C(Cl)(Cl)Cl)cc1`, the Potency result in [1], in assay [2], in assay [3], in [4] and in assay [6] was “inactive” throughout. Also, the Potency was 68.3 µM (active) in [7]; 6.09 µM (active) and 6.86 µM (active) in assay [8]. In assay [5], the result was inactive.
For `c1ccc2cc3ccccc3cc2c1`, the Potency entry in assay [1], in assay [7], in [2], in assay [3] and in [6] was “inactive” throughout. In addition, the Potency in assay [8] was 5.01 µM (active) and 34.4 µM (active). Further, the molecule was called inactive in assay [5].
With `CC1=CC(C)(C)Nc2ccccc21`, the Potency result in assay [1], in assay [7], in assay [2], in assay [3], in assay [4] and in [6] was “inactive” each time. In addition, the Potency entry in assay [8] was “inactive and 59.5 µM (active)”. Moreover, in [5], the molecule was classed as inactive.
`CCCCCC=O`: the Potency result in [1], in assay [7], in assay [2], in [3], in assay [4] and in [6] was “inactive” throughout. For the same molecule, the call in assay [5] was inactive.
Turning to `c1ccc2c(c1)ccc1cc3c(ccc4ccccc43)cc12`, the Potency in assay [1] is 853 nM (active) and 959 nM (active). Moreover, the Potency result in [7], in assay [2], in assay [8], in [3], in assay [4] and in assay [6] was “inactive” each time. The molecule was called inactive in assay [5].
`CCCN1C=CN(C)C1`: the Potency entry in assay [1], in [7], in [2], in assay [3], in [4] and in [6] was “inactive” in each case. In assay [5], the outcome was inactive.
`CC/C(=C(/CC)c1ccc(O)cc1)c1ccc(O)cc1`: the Potency in [7] is 60.6 µM (active). The Potency result in assay [9], in assay [2], in assay [3] and in [6] was “inactive” throughout. The result in assay [5] was inactive.
For `CCC/C=C/C=O`, the Potency result in [1], in assay [7], in assay [2], in assay [3], in [4] and in assay [6] was “inactive” in each case. In addition, the outcome in assay [5] was inactive.
In the case of `NC[C@H](O)c1ccc(O)c(O)c1`, the Potency result in assay [1], in assay [9], in assay [2], in [3], in assay [4] and in assay [6] was “inactive” in each case. In [5], the result was inactive.
Turning to `CCOC(=O)C(C)Oc1ccc(Oc2cnc3cc(Cl)ccc3n2)cc1` (configuration not stated), the Potency entry in assay [1], in assay [9], in assay [2], in assay [3], in assay [4] and in assay [6] was “inactive” throughout. The outcome in assay [5] was inactive.
As for `ClC/C=C/CCl`, the Potency entry in assay [1], in [7], in assay [2], in assay [3], in assay [4] and in assay [6] was “inactive” each time. Also, in assay [5], the outcome was inactive.
For `COC(=O)C(C)Oc1ccc(Oc2ncc(C(F)(F)F)cc2Cl)cc1` (configuration not stated), the Potency result in assay [1], in assay [7], in assay [2], in assay [8], in assay [3] and in [6] was “inactive” in each case. In assay [5], the molecule was classed as inactive.
For the molecule `CC(=O)OC(C)C`, the Potency result in assay [1], in [7], in assay [2], in assay [3] and in [6] was “inactive” in each case. Further, in [5], the call was inactive.
For `CC(=O)[C@H]1CC[C@H]2[C@@H]3CC=C4C[C@@H](O)CC[C@]4(C)[C@H]3CC[C@]12C`, the Potency entry in [1], in assay [7], in assay [2], in assay [3] and in [6] was “inactive” throughout. For the same molecule, in assay [5], the outcome was inactive.
`Nc1cc([N+](=O)[O-])ccc1C(=O)O`: the Potency result in assay [1], in assay [7], in assay [2], in assay [3], in assay [4] and in assay [6] was “inactive” each time. Further, the Potency in [8] is 38.6 µM (active). The molecule was classed as inactive in assay [5].

Values taken from PubChem BioAssay (Tox21).
